Screens: PubChem, National Center for Advancing Translational Sciences (NCATS)
This is a sample that favours compounds with a hit; in the whole collection about 2.4% have one here.
Pol beta inh-1: qHTS Assay for Inhibitors of DNA Polymerase Beta; Pol beta primer extension/strand displacement, fluorescence kinetic; actives 1.3% (n = 340,000); P06746; Potency, µM (doses to about 114 µM), inactives show top-dose activity change, negative = inhibition, actives largely listed as inhibitors; further: potency means the concentration at half of the fitted maximal effect; on the % scale 0 is the no-effect control and ±100 the full control effect
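Homogeneous kinetic assay of primer extension and strand displacement by 10 nM Pol beta, preincubated 15 min at room temperature with compound before 50 nM substrate (final) was added. Read at 0 and 10 min; four-parameter Hill fit.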
GLS inhibitor: qHTS for Inhibitors of Glutaminase (GLS); GLS enzymatic activity, qHTS titration; Potency, µM (titrated, usually from 45.5 µM), inactives show at the top dose activity change, negative = inhibition, actives largely listed as inhibitors; actives 0.21% (n = 410,000); further: potency means the concentration at half of the fitted maximal effect; on the % scale 0 is the no-effect control and ±100 the full control effect
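Assay buffer: 45 mM KH2PO4 pH 8.2, 0.02% Tween-20. hKGA acts on L-glutamine (1 mM solution added); product glutamate is reported by an oxidase/peroxidase Amplex Red coupling, with fluorescence taken at baseline and 30 min.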
Pol kappa inh-1: qHTS for Inhibitors of Polymerase Kappa; purified Pol kappa, fluorescent DNA synthesis assay, 10 min; Potency, µM (doses to about 107 µM), for inactives: at the highest dose activity, negative = inhibition, most hits filed as inhibitors; actives 0.53% (n = 400,000); further: potency means the concentration at half of the fitted maximal effect; on the % scale 0 is the no-effect control and ±100 the full control effect
Target sequence (Q9UBT6 whole entry, looked up): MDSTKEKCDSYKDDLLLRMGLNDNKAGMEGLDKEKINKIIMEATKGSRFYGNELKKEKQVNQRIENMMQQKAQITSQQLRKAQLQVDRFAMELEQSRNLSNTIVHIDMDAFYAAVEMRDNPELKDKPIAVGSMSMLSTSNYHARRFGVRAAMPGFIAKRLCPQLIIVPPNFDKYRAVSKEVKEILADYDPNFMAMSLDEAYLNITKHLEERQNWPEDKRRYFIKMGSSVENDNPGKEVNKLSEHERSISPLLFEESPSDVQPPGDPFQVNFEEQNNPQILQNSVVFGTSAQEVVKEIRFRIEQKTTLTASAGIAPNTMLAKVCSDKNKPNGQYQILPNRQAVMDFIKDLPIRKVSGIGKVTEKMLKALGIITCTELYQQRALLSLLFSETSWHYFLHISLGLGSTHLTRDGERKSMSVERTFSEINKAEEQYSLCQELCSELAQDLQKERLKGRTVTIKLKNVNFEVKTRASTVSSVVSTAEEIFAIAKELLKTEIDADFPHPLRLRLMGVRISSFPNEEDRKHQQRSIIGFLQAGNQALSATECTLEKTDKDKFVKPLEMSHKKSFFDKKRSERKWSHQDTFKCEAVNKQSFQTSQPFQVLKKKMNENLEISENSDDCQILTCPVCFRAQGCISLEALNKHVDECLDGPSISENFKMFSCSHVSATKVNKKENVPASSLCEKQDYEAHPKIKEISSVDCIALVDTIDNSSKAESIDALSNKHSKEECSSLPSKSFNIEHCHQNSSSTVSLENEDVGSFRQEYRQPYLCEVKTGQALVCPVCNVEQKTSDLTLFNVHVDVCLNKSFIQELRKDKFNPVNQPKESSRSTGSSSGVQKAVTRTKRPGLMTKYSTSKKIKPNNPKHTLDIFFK
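50 nM final substrate added after 15 min RT preincubation of 10 nM Pol kappa with compound; fluorescence read at 0 and 10 min.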
POLI inh: qHTS for Inhibitors of Polymerase Iota; Pol iota fluorescent replication assay, 10 min; AID 588590, 2011; actives 1% (n = 390,000); DNA polymerase iota (Homo sapiens), Q9UNA4; Potency, µM (series often up to 115 µM), without a hit: top-dose activity, negative = inhibition, actives largely listed as inhibitors; further: potency means the concentration at half of the fitted maximal effect
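Pol iota at 10 nM preincubated 15 min with compounds at room temperature; reaction started with fluorescent substrate, 50 nM final. Fluorescence read kinetically at 0 and 10 min; buffer-only wells as negative control.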
APEX1 inh: qHTS Assay for Inhibitors of the Human Apurinic/apyrimidinic Endonuclease 1 (APE1); recombinant APE1, TAMRA/BHQ-2 abasic DNA cleavage fluorescence; actives 0.35% (n = 350,000); DNA repair nuclease/redox regulator APEX1 (Homo sapiens), P27695; Potency, µM (series often up to 65.8 µM), for the others: at the top dose activity change, negative = inhibition, most hits filed as inhibitors;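 further: potency means the concentration at half of the fitted maximal effect; plate controls were vehicle for no effect and reference inhibitor for full effect; nearly all actives have a fitted effect of over 55% in size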
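Measures dequenching upon AP-site incision of a 5'-TAMRA/3'-BHQ-2 THF-containing duplex, 50 nM; human APE1 0.75 nM after 15 min room-temperature exposure to compound; kinetic three-point read at one-minute spacing.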
Pol eta inh-1: qHTS for Inhibitors of Polymerase Eta; DNA polymerase eta (Homo sapiens), Q9Y253; recombinant Pol eta, fluorescent DNA replication assay; Potency, µM (series often up to 114 µM), without a hit: top-dose activity change, negative = inhibition, most hits filed as inhibitors; actives 1.2% (n = 390,000); AID 588591, 2011; further: potency means the concentration at half of the fitted maximal effect; on the % scale 0 is the no-effect control and ±100 the full control effect
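Pol eta (10 nM) was preincubated with compounds for 15 min at room temperature, after which fluorescent replication substrate (50 nM final) was added to start the reaction. Fluorescence was read kinetically at 0 and 10 min.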
Pol beta inh-2: Inhibitors of DNA Polymerase Beta: Hit validation; shares compounds with Pol beta inh-1; Pol beta primer extension/strand displacement, fluorescence kinetic; Potency, µM, actives largely listed as inhibitors; actives 87% (n = 250); AID 540280, 2011; calls by dose curve; further: potency means the concentration at half of the fitted maximal effect
Klenow counter: Inhibitors of DNA Polymerase Beta: Hit Validation in Klenow Fragment Assay; AID 540300, 2011; Klenow exo- polymerase counter-screen, fluorescent DNA substrate; shares compounds with Pol beta inh-1; activity change, negative = inhibition, % at 57.1 µM; 250 tested, under 10 active
HIV RT inh: Inhibitors of DNA Polymerase Beta: Hit Validation in HIV-RT Assay. activity % (negative = inhibition, positive = activation), % at 57.1 µM. AID 540301, 2011. HIV-1 RT polymerase activity, counter-screen. shares compounds with Pol beta inh-1. 250 tested, under 10 active
POLB inh gel: Inhibitors of DNA Polymerase Beta: Hit Validation in Radiolabeled Extension Assay. shares compounds with Pol beta inh-1. radiolabeled primer extension gel assay, phosphorimager. inhibition, % at 10 µM. actives 91% (n = 110). AID 540325, 2011;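 active means inhibition at 10 µM of 30% or more; inconclusive means no clear call, values can overlap the other calls; inactive means inhibition at 10 µM under 30%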
Pol iota confirm: qHTS for Inhibitors of Polymerase Iota: Confirmatory Assay for Cherry-picked Compounds; Potency, µM, actives largely listed as inhibitors; actives 77% (n = 1,500); Pol iota primer extension, TAMRA/BHQ fluorescence; AID 720496, 2013; shares compounds with Pol kappa inh-1; further: potency means the concentration at half of the fitted maximal effect
Pol kappa inh-2: qHTS for Inhibitors of Polymerase Kappa: Confirmatory Assay for Cherry-picked Compounds; shares compounds with Pol eta inh-1; purified Pol-kappa, fluorescent strand-displacement substrate; Potency, µM, hits mostly inhibitors; actives 76% (n = 920); further: potency means the concentration at half of the fitted maximal effect
Pol eta inh-2: qHTS for Inhibitors of Polymerase Eta: Confirmatory Assay for Cherry-picked Compounds | shares compounds with Pol eta inh-1 | Pol eta primer extension, TAMRA/BHQ fluorescence, 10 min | Potency, µM, most hits filed as inhibitors | actives 64% (n = 2,600) | AID 720502, 2013; further: potency means the concentration at half of the fitted maximal effect
An asterisk follows results filed as active; ? = inconclusive; · = no result shown. Unless noted, the call rests on the fitted dose curve; in most records, active means well fitted curve in the direction sought with a large enough effect; inconclusive means small, poorly fitted or top-dose-only effect, or another doubt; inactive means no such curve, though single readings can be large; an effect the other way counts as inactive or inconclusive.

SMILES | Pol beta inh-1 | GLS inhibitor | Pol kappa inh-1 | POLI inh | APEX1 inh | Pol eta inh-1 | Pol beta inh-2 | Klenow counter | HIV RT inh | POLB inh gel | Pol iota confirm | Pol eta inh-2 | others
CCCN(C(=O)c1cc2c(s1)CCC2)c1c(N)n(Cc2ccccc2)c(=O)[nH]c1=O | 10µM* | 1% | ? | ? | ? | 25µM* | 22* | -13 | -9 | 91* | ? | 76*
O=C(O)c1ccc(N=NN2CCCCC2)cc1 | 30% | 6% | -4% | 36% | -17% | 3% | · | · | · | · | · | ·
COc1ccc(-c2noc(-c3ccc(N4CCCCC4C)c([N+](=O)[O-])c3)n2)cc1OC (stereo unspecified) | -1% | 6% | 10% | 14% | · | -10% | · | · | · | · | · | ·
CCCc1cc(=O)oc2cc(C)c(CN3CCCC3)c(O)c12 | 6.3µM* | 10µM* | 20µM* | 5µM* | ? | 22µM* | 25* | -25 | 23 | 5 | · | 67*
O=C1N=c2ccccc2=C1c1sc(Nc2ccc(O)cc2)nc1O | 20µM* | -3% | 35µM* | 8.9µM* | ? | 32µM* | 7.9* | -38 | 6 | · | 47* | ? | Pol kappa inh-2=17*
Fc1cccc(-c2nn[nH]n2)c1 | 5% | -1% | 3% | 15% | 3% | -7% | · | · | · | · | · | ·
COC(=O)c1sccc1-c1ccc(C(=O)Nc2cccc(Cl)c2)o1 | 14µM* | 1% | -29% | ? | -2% | ? | 18* | 0 | 31 | · | · | ·
CC1=C(C(=O)OC(C)C)C(c2ccc(Cl)cc2)n2c(s/c(=C\c3ccc(OCC(=O)O)cc3)c2=O)=N1 (stereo unspecified) | 3.5µM* | 11µM* | -31% | ? | 6.7µM* | 8.9µM* | 7.1* | -6 | 19 | · | 38* | 60*
O=S(=O)(Nc1nccs1)c1ccc(NS(=O)(=O)c2cccs2)cc1 | -5% | -1% | 0% | 23% | -1% | -12% | · | · | · | · | · | ·
